Test results published in the supplement of paper PMC10849652.
The full data set covers some 8,800 targets. This sample favours those with a hit. About 0.5% of all pairs of compound and target were hits.

How the values were obtained:
Assay in all cases: log2 fold change, soluble protein after heating vs DMSO (PISA); higher = thermal stabilisation; K562 lysate, 10 uM; active = over 0.2 and 3.5 SD of the protein, either way, in both replicates (recomputed)
[1] = compound: C1=CC=C(C=C1)[C@H](COC2=CC3=C(C=C2)NC(=O)N3)NC(=O)C4=CC=CN(C4=O)CC5=CC(=C(C=C5)F)F
Procedure, shortened: (§1)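 Values give the log-two fold change in thermal stability against solvent controls, from duplicates. Crude K562 extract at 1 mg/mL protein, made by dounce homogenisation in PBS pH 7.4 with 1 mM MgCl2, was treated with 10 μM compound for 30 min. After 3 min heating across 48°C-58°C, aliquots were pooled, adjusted to 0.5% NP-40 at 4°C and centrifuged at 21,000xg for 90 min. The supernatant was measured by TMTpro 16plex LC-MS/MS with channel sums equalised.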

[2] = compound: CC1=C(SC2=C1C(=N[C@H](C3=NN=C(N32)C)CC(=O)N)C4=CC=C(C=C4)Cl)C
Procedure, shortened: as §1

[3] = compound: CC1=C2C(=CC=C1)N=C(N(C2=O)C3=CC=CC=C3C)CN4C=NC5=C(N=CN=C54)N
Procedure, shortened: as §1

[4] = compound: Cc1sc2c(c1C)C(c1ccc(Cl)cc1)=N[C@@H](CC(=O)OC(C)(C)C)c1nnc(C)n1-2
Procedure, shortened: as §1

[5] = compound: c1ccc([C@@H]2C[C@H]2NC2CCNCC2)cc1
Procedure, shortened: as §1

Measured: log2 fold change

STK4 (UniProt Q13043)
Sequence of UniProt Q13043 (Q13043 whole entry, looked up): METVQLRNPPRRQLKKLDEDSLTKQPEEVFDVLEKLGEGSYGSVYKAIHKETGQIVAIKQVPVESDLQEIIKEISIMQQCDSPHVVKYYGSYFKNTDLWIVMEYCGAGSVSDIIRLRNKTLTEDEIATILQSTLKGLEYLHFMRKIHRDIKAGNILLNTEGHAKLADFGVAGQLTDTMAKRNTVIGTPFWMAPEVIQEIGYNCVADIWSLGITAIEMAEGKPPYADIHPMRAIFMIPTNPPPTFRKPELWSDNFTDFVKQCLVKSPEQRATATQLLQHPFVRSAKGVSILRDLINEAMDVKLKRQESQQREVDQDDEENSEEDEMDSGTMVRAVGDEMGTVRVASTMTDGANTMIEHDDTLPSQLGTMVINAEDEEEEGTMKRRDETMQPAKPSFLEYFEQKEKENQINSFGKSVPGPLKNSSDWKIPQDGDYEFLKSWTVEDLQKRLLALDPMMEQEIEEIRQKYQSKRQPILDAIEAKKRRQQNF
inactive: [1] -0.031 | [2] -0.098 | [3] -0.05 | [4] -0.029 | [5] -0.124

SHKBP1 (UniProt Q8TBC3)
Sequence of UniProt Q8TBC3 (Q8TBC3 whole entry, looked up): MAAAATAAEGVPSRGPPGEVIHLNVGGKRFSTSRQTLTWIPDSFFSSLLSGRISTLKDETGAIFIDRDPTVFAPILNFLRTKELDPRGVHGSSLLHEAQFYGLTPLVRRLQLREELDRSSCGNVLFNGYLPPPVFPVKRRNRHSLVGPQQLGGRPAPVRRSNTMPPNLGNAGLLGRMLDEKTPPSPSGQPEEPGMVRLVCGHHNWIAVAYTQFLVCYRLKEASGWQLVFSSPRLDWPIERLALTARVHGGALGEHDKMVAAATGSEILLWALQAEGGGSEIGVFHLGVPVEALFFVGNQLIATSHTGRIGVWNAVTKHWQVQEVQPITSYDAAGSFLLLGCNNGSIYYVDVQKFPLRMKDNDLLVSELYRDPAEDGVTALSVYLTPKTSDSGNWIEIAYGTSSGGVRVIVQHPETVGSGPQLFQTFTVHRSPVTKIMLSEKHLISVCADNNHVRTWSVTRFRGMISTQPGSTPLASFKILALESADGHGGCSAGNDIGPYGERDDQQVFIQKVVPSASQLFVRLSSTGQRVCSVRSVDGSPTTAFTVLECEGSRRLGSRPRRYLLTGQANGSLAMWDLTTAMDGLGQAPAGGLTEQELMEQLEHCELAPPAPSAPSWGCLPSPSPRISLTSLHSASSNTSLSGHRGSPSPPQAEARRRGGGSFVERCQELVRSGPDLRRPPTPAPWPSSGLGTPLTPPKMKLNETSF
inactive: [1] 0.016 | [2] 0.02 | [3] 0.077 | [4] -0.027 | [5] 0.007

SLC25A17 (UniProt O43808)
Sequence of UniProt O43808 (O43808 whole entry, looked up): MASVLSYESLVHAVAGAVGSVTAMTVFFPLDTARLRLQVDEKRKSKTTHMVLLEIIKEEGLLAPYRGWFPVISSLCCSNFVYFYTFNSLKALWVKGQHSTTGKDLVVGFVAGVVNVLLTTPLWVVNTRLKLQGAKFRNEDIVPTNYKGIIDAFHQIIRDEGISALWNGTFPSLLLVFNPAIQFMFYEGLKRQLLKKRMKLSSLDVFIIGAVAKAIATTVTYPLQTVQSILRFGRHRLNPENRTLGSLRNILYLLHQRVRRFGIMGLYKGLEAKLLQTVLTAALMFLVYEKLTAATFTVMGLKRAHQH
inactive: [1] -0.014 | [2] 0.007 | [3] -0.024 | [4] -0.096 | [5] -0.163

SUZ12 (UniProt Q15022)
Sequence of UniProt Q15022 (Q15022 whole entry, looked up): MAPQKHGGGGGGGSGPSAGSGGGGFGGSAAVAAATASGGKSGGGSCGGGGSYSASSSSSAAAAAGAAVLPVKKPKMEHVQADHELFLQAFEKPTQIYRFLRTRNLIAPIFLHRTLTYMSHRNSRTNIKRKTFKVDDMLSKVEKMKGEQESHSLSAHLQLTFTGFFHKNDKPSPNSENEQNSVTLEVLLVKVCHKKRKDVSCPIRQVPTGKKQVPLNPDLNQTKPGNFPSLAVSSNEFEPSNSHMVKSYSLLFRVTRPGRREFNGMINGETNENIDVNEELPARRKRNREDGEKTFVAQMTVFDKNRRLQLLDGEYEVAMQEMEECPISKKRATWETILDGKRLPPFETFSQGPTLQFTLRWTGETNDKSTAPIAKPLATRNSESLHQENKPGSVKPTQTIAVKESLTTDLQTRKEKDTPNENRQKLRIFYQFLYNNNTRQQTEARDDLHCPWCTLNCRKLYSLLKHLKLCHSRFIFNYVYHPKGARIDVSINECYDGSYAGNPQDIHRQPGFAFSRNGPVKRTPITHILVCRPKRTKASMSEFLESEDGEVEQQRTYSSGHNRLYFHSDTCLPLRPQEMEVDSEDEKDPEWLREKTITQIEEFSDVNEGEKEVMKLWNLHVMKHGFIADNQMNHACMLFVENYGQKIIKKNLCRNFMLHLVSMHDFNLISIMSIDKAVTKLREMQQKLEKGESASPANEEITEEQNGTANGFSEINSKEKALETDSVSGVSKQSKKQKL
inactive: [1] -0.011 | [2] 0.042 | [3] -0.008 | [4] -0.047 | [5] -0.039

SLC7A5 (UniProt Q01650)
Sequence of UniProt Q01650 (Q01650 whole entry, looked up): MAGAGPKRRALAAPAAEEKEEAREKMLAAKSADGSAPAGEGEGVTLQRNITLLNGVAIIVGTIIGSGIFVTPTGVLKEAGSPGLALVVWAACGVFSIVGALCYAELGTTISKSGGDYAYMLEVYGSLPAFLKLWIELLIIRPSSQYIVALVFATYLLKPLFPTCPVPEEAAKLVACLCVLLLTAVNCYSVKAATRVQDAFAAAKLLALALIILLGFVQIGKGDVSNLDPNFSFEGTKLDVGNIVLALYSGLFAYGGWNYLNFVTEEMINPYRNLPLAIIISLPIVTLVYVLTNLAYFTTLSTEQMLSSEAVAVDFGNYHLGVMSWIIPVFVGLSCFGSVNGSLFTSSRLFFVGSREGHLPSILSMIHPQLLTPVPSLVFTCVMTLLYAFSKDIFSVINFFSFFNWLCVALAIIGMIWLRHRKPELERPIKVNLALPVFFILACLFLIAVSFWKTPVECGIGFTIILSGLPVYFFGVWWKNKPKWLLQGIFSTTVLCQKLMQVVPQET
inactive: [1] 0.019 | [2] -0.027 | [3] 0.003 | [4] -0.061 | [5] -0.231

STK26 (UniProt Q9P289)
Sequence of UniProt Q9P289 (Q9P289 whole entry, looked up): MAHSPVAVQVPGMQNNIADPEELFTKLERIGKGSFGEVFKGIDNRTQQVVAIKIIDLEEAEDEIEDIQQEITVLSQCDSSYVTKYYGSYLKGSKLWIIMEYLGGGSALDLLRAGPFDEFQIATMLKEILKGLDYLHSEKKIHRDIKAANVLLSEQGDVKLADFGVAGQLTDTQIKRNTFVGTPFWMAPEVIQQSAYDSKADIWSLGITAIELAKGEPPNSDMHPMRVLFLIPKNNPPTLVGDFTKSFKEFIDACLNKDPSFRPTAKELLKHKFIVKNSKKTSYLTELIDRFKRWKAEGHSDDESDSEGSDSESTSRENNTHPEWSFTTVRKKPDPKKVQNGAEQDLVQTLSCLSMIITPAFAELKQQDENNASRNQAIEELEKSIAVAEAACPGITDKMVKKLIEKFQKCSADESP
inactive: [1] -0.015 | [2] -0.015 | [3] 0.008 | [4] -0.015 | [5] 0.02

STK38 (UniProt Q15208)
Sequence of UniProt Q15208 (Q15208 whole entry, looked up): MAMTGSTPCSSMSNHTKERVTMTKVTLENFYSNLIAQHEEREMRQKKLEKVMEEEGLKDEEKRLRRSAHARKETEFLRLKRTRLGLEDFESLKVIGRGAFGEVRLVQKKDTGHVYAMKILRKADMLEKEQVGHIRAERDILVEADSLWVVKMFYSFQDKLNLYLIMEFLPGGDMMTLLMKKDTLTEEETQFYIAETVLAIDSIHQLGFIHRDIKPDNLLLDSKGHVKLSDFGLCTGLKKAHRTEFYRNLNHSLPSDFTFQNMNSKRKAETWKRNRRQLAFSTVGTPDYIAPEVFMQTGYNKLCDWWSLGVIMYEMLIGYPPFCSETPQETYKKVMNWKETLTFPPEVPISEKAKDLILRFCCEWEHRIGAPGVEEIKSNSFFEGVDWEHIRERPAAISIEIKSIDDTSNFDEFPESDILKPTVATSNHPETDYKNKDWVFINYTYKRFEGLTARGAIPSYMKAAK
inactive: [1] -0.089 | [2] -0.02 | [3] -0.014 | [4] -0.012 | [5] -0.066

SSNA1 (UniProt O43805)
Sequence of UniProt O43805 (O43805 whole entry, looked up): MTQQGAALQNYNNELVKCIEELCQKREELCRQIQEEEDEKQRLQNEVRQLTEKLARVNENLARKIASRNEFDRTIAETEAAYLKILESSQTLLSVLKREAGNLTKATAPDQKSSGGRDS
inactive: [1] 0.034 | [2] -0.038 | [3] 0.009 | [4] -0.129 | [5] -0.075

SNRNP40 (UniProt Q96DI7)
Sequence of UniProt Q96DI7 (Q96DI7 whole entry, looked up): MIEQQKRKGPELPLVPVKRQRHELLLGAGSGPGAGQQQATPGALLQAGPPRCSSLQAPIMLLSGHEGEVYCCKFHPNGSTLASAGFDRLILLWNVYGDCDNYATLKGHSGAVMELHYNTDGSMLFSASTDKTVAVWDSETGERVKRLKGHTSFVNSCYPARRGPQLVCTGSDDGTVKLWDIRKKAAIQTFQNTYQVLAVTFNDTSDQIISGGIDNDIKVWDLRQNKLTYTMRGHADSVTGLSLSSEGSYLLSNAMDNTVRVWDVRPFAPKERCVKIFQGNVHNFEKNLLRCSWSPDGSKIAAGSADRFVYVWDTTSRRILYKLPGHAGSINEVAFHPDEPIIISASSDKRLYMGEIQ
inactive: [1] 0.023 | [2] -0.03 | [3] 0.012 | [4] 0 | [5] -0.002
